Measurements reported in the supplement of paper PMC10849652.
Of roughly 7,900 targets only a part is listed; those with a hit were picked by preference. About 0.6% of all pairs of compound and target were hits.

Columns and labels:
Assay in all cases: log2 fold change, soluble protein after heating vs DMSO (PISA); higher = thermal stabilisation; K562 cells, 10 uM, 30 min; active = over 0.2 and 3.5 SD of the protein, either way, in both replicates (recomputed)
[1] = compound: COC1=CC=C(C=C1)CN2C=CC3=C2C=C(C=C3)C(=O)NO
Outline: (§1)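 K562 cells at 2×10^6 cells/mL were given 10 μM compound for 30 min. Aliquots then went through 3 min of heating across 48°C-58°C, were pooled, and were extracted in PBS with 0.5% NP-40 at 4°C, and the supernatant after 21,000xg for 90 min was quantified by TMTpro 16plex LC-MS/MS with channel sums equalised. Thermal stability relative to control samples, from duplicates, is given as log2 fold change.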

filanesib = compound: CON(C)C(=O)N1N=C(c2cc(F)ccc2F)S[C@@]1(CCCN)c1ccccc1 [filanesib]
Outline: as §1

zotarolimus = compound: CO[C@H]1C[C@@H]2CC[C@@H](C)[C@@](O)(O2)C(=O)C(=O)N2CCCC[C@H]2C(=O)O[C@H]([C@H](C)C[C@@H]2CC[C@H](n3cnnn3)[C@H](OC)C2)CC(=O)[C@H](C)/C=C(\C)[C@@H](O)[C@@H](OC)C(=O)[C@H](C)C[C@H](C)/C=C/C=C/C=C/1C [zotarolimus]
Outline: as §1

idasanutlin = compound: COc1cc(C(=O)O)ccc1NC(=O)[C@@H]1N[C@@H](CC(C)(C)C)[C@](C#N)(c2ccc(Cl)cc2F)[C@H]1c1cccc(Cl)c1F [idasanutlin]
Outline: as §1

alisertib = compound: COc1cc(Nc2ncc3c(n2)-c2ccc(Cl)cc2C(c2c(F)cccc2OC)=NC3)ccc1C(=O)O [alisertib]
Outline: as §1

gefitinib = compound: COc1cc2ncnc(Nc3ccc(F)c(Cl)c3)c2cc1OCCCN1CCOCC1 [gefitinib]
Outline: as §1

[2] = compound: COc1cccc2cc(-c3nc([C@H]4CC[C@H](C(=O)O)CC4)n4ncnc(N)c34)[nH]c12
Outline: as §1

pictilisib = compound: CS(=O)(=O)N1CCN(Cc2cc3nc(-c4cccc5[nH]ncc45)nc(N4CCOCC4)c3s2)CC1 [pictilisib]
Outline: as §1

[3] = compound: CS(=O)(=O)c1ccc(-c2cnc(N)c(C(=O)Nc3ccccc3)n2)cc1
Outline: as §1

crizotinib = compound: C[C@@H](Oc1cc(-c2cnn(C3CCNCC3)c2)cnc1N)c1c(Cl)ccc(F)c1Cl [crizotinib]
Outline: as §1

[4] = compound: C[C@@H]1COCCN1C2=NC(=NC(=C2)C3(CC3)S(=O)(=O)C)C4=C5C=CNC5=CC=C4
Outline: as §1

[5] = compound: C[C@H](C1=CC=C(C=C1)C(=O)NC2=C3C=CNC3=NC=C2)N
Outline: as §1

duvelisib = compound: C[C@H](Nc1ncnc2nc[nH]c12)c1cc2cccc(Cl)c2c(=O)n1-c1ccccc1 [duvelisib]
Outline: as §1

gandotinib = compound: Cc1cc(Nc2cc(CN3CCOCC3)c3nc(C)c(Cc4ccc(Cl)cc4F)n3n2)n[nH]1 [gandotinib]
Outline: as §1

tozasertib = compound: Cc1cc(Nc2cc(N3CCN(C)CC3)nc(Sc3ccc(NC(=O)C4CC4)cc3)n2)n[nH]1 [tozasertib]
Outline: as §1

[6] = compound: Cc1cc(SCc2sc(-c3ccc(C(F)(F)F)cc3)nc2C)ccc1OCC(=O)O
Outline: as §1

doramapimod = compound: Cc1ccc(-n2nc(C(C)(C)C)cc2NC(=O)Nc2ccc(OCCN3CCOCC3)c3ccccc23)cc1 [doramapimod]
Outline: as §1

ispinesib = compound: Cc1ccc(C(=O)N(CCCN)[C@@H](c2nc3cc(Cl)ccc3c(=O)n2Cc2ccccc2)C(C)C)cc1 [ispinesib]
Outline: as §1

[7] = compound: COc1cc2nc(-c3cc(F)ccc3O)nc(N[C@@H]3CNC[C@H]3C(C)(C)O)c2cc1OC
Outline: as §1

lapatinib = compound: CS(=O)(=O)CCNCc1ccc(-c2ccc3ncnc(Nc4ccc(OCc5cccc(F)c5)c(Cl)c4)c3c2)o1 [lapatinib]
Outline: as §1

Measured: log2 fold change

SLC44A2 isoform 2 (UniProt Q8IWA5)
Sequence of UniProt Q8IWA5 (Q8IWA5 whole entry, looked up): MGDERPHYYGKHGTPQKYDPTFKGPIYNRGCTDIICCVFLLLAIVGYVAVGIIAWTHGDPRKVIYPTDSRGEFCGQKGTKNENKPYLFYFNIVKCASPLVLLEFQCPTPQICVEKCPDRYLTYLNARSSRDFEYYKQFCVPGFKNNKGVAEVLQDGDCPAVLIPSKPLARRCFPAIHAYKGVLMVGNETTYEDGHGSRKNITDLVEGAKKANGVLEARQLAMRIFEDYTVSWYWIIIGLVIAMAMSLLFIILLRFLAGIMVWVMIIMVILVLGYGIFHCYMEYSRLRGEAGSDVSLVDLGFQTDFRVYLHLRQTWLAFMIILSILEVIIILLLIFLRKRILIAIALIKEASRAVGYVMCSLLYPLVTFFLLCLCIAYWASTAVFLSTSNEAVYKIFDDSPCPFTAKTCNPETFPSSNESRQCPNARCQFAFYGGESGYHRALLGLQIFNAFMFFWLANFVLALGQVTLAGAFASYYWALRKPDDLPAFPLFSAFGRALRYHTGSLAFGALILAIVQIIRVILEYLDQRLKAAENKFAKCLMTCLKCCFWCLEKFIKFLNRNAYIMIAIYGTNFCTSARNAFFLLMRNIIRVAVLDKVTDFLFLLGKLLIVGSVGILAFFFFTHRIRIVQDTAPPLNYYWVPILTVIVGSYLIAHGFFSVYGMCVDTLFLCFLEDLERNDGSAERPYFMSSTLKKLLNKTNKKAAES
inactive: [1] 0.018 | filanesib 0.048 | zotarolimus -0.028 | idasanutlin 0.026 | alisertib -0.118 | gefitinib 0.002 | [2] 0.057 | pictilisib 0.13 | [3] 0.019 | crizotinib 0.113 | [4] 0.026 | [5] -0.123 | duvelisib 0.154 | gandotinib -0.017 | tozasertib -0.022 | [6] -0.046 | doramapimod 0.055 | ispinesib 0.069

SYNE2 isoform 2 (UniProt Q8WXH0)
active: gandotinib 0.521
inactive: [1] 0.112 | filanesib 0.048 | zotarolimus -0.057 | idasanutlin -0.185 | alisertib -0.054 | [7] 0.34 | gefitinib 0.078 | [2] -0.004 | lapatinib -0.133 | pictilisib 0.205 | [3] 0.209 | crizotinib -0.009 | [5] 0.429 | duvelisib 0.214 | tozasertib -0.053 | [6] 0.06 | doramapimod 0.046 | ispinesib -0.08

STXBP5 (UniProt Q5T5C0)
Sequence of UniProt Q5T5C0 (Q5T5C0 whole entry, looked up): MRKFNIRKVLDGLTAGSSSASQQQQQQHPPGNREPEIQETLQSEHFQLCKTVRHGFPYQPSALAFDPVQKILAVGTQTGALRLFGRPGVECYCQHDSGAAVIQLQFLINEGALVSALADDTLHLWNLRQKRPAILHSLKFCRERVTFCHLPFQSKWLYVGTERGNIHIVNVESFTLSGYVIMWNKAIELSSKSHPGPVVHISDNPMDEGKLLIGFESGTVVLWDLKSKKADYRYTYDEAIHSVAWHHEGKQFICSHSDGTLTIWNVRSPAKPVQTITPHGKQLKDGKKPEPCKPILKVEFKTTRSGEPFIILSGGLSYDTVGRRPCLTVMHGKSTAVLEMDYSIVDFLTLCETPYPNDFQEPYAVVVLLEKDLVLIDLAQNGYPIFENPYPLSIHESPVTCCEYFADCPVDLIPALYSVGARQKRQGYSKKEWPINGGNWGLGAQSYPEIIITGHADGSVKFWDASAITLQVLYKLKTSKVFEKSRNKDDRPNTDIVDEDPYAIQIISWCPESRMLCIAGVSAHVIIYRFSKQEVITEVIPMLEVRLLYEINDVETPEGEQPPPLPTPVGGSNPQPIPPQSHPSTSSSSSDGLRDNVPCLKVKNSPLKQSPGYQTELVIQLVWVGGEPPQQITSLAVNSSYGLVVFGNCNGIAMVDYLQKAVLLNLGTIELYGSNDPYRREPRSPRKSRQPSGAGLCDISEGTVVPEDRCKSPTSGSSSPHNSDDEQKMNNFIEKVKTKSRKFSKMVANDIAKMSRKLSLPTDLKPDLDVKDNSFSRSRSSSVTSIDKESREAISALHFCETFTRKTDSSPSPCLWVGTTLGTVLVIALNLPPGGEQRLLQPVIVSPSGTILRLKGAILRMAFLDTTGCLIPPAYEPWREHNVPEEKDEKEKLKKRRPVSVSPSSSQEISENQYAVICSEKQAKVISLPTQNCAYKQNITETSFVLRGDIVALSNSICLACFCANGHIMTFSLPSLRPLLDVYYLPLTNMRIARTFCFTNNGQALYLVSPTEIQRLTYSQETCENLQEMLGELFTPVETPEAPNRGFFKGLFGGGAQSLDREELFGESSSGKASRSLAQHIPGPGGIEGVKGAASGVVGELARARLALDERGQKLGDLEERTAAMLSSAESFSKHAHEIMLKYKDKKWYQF
inactive: [1] -0.012 | filanesib -0.039 | zotarolimus 0 | idasanutlin -0.022 | alisertib -0.084 | [7] 0.015 | gefitinib -0.006 | [2] 0.003 | lapatinib 0.023 | pictilisib -0.038 | [3] -0.021 | crizotinib -0.024 | [4] 0.006 | [5] 0.047 | duvelisib 0.066 | gandotinib -0.029 | tozasertib 0.017 | [6] -0.002 | doramapimod 0.026 | ispinesib -0.058

SURF1 (UniProt Q15526)
Sequence of UniProt Q15526 (Q15526 whole entry, looked up): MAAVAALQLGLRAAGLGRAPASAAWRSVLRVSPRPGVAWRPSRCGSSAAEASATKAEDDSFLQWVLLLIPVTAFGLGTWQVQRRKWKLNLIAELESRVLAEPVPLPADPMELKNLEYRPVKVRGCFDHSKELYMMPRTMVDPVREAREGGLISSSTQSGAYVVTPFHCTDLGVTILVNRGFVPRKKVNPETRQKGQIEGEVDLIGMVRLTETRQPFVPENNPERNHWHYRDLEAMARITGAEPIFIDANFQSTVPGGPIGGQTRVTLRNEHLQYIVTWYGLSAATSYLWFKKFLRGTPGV
inactive: [1] 0.053 | filanesib -0.032 | zotarolimus -0.008 | idasanutlin 0.025 | alisertib -0.098 | [7] -0.004 | gefitinib -0.055 | [2] 0.083 | lapatinib 0.058 | pictilisib 0.051 | [3] -0.001 | crizotinib -0.008 | [4] 0.043 | [5] -0.013 | duvelisib 0 | gandotinib -0.066 | tozasertib 0.016 | [6] 0.032 | doramapimod 0.01 | ispinesib -0.181

SMDT1 (UniProt Q9H4I9)
Sequence of UniProt Q9H4I9 (Q9H4I9 whole entry, looked up): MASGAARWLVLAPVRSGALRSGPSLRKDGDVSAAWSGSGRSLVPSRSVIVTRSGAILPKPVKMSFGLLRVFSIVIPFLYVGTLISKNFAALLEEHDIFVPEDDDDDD
inactive: [1] -0.053 | zotarolimus -0.014 | idasanutlin -0.087 | alisertib -0.058 | [2] 0.014 | pictilisib 0.095 | [3] 0.144 | crizotinib 0.042 | [4] 0.017 | [5] -0.035 | duvelisib 0.026 | gandotinib -0.23 | tozasertib -0.014 | [6] 0 | doramapimod 0.054
active: filanesib -0.39

SLC38A2 (UniProt Q96QD8)
Sequence of UniProt Q96QD8 (Q96QD8 whole entry, looked up): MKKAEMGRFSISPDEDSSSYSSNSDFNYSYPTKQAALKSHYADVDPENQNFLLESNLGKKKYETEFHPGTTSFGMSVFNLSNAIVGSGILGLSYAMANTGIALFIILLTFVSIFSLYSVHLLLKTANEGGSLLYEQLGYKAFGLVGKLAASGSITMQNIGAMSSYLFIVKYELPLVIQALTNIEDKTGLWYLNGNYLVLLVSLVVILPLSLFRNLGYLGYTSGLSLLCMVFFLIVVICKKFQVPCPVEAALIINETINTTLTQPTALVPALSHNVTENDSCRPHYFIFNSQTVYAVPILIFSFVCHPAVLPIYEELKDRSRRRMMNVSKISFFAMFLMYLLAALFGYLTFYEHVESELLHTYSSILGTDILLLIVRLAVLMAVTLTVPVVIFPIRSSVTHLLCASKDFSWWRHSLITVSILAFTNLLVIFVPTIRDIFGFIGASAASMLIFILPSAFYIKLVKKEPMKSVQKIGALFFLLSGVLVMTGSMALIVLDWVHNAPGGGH
inactive: [1] -0.041 | filanesib -0.205 | zotarolimus 0.048 | idasanutlin 0.011 | alisertib -0.019 | [7] -0.122 | gefitinib -0.099 | [2] 0.097 | lapatinib -0.055 | [3] 0.031 | crizotinib 0.028 | [4] 0.075 | [5] -0.075 | duvelisib 0.068 | tozasertib -0.009 | [6] 0 | doramapimod -0.03 | ispinesib -0.049

SURF2 (UniProt Q15527)
Sequence of UniProt Q15527 (Q15527 whole entry, looked up): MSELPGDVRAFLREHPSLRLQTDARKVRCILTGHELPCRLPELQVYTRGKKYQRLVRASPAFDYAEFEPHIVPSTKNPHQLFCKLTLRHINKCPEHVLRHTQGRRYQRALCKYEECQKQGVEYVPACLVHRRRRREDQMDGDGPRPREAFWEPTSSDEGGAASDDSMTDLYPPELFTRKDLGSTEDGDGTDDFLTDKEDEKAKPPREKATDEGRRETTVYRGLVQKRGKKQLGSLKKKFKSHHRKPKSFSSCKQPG
inactive: [1] 0.038 | filanesib 0.014 | zotarolimus 0.055 | idasanutlin 0.054 | alisertib -0.133 | [7] 0.023 | gefitinib 0.028 | [2] -0.034 | lapatinib 0.006 | pictilisib -0.07 | [3] -0.009 | crizotinib 0.084 | [4] -0.02 | [5] -0.118 | duvelisib 0.018 | gandotinib 0 | tozasertib -0.01 | [6] 0.04 | doramapimod -0.068 | ispinesib 0.038

TIMM13 (UniProt Q9Y5L4)
Sequence of UniProt Q9Y5L4 (Q9Y5L4 whole entry, looked up): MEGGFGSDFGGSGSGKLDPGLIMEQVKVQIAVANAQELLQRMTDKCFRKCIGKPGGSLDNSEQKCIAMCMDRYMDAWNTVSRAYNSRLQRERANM
inactive: [1] 0.206 | filanesib -0.091 | zotarolimus 0.042 | idasanutlin -0.043 | alisertib -0.006 | gefitinib -0.002 | [2] -0.01 | lapatinib 0.027 | pictilisib -0.056 | [3] -0.047 | crizotinib 0.051 | [4] 0.151 | [5] -0.115 | duvelisib 0.079 | gandotinib -0.002 | tozasertib 0.038 | [6] 0.006 | doramapimod 0.039 | ispinesib 0.12
active: [7] -0.3
